The record followed here is the supplement of paper PMC10037445.

Several values for one entry are separate records, joined by “and”; a condition that tells them apart may be missing. Equal entries are not always repeated. Over roughly 2,900 compounds, “NF-kB SEAP reporter activity, fold change vs agonist alone” has its median near 0.99; the highest 2% begin near 2.6. The list comes from a sample in which the highest values are over-represented; it also holds similar structures and randomly drawn compounds.

Assay [1] deals with RAW-Dual. The assay can be described thus: NF-kB SEAP reporter activity, fold change vs agonist alone; cytotoxicity flag (confluency mask): not cytotoxic; higher = enhanced NF-kB activity. In outline: (§1)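 Library stock was pin-tooled at 50 nL into 384-well plates of RAW-Dual macrophages (50,000 cells/well, DMEM), followed 1 h later by a PRR agonist, and the cells were kept at 37 °C, 5% CO2. Supernatant collected after 20 hours was read for IRF by QuantiLuc luminescence and for NF-κB by QuantiBlue absorbance at 620 nm. Reporter activity is fold change over agonist-alone wells, and a well counted as cytotoxic when its IncuCyte confluency was below 70% of agonist controls in both mask sets.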

In assay [2] the test system is RAW-Dual. In words: NF-kB SEAP reporter activity, fold change vs agonist alone; higher = enhanced NF-kB activity. The note with it: library stock concentration (final ~1000-fold dilution): 10 mM. The method, boiled down: as §1
Assay [3] relates to RAW-Dual. The assay can be described thus: NF-kB SEAP reporter activity, fold change vs agonist alone; cytotoxicity flag (confluency mask): cytotoxic (confluency <70% of control); higher = enhanced NF-kB activity. In outline:
as §1

The mark [4] stands for this setting: agonist: ODN 1826 (TLR9) 0.5 ug/mL.
The mark [5] stands for this setting: agonist: Pam2CSK4 (TLR2/6) 0.1 ug/mL.
[6] abbreviates: agonist: Pam3CSK4 (TLR2/1) 0.1 ug/mL.
Where [7] appears, read: cytotoxicity flag (confluency mask): cytotoxic (confluency <70% of control), agonist: MPLA (TLR4) […].
Where [8] appears, read: cytotoxicity flag (confluency mask): cytotoxic (confluency <70% of control), agonist: Imiquimod (TLR7) […].
[9] abbreviates: cytotoxicity flag (confluency mask): not cytotoxic, agonist: Imiquimod (TLR7) […].
[10] abbreviates: cytotoxicity flag (confluency mask): not cytotoxic, agonist: MPLA (TLR4) […].

Turning to `CC(C)=CCCC(C)(OC1OC(CO)C(O)C(O)C1O)C1CCC2(C)C1C(O)CC1C3(C)CCC(O)C(C)(C)C3C(OC3OC(CO)C(O)C(O)C3OC3OCC(O)C(O)C3O)CC12C` (configuration not stated) (library stock concentration (final ~1000-fold dilution): 10 mM), the “NF-kB SEAP reporter activity” value turned out to be 0.93 with RAW-Dual [1] (agonist: LPS (TLR4) 0.1 ug/mL), 1.02 in the assay with RAW-Dual [1] (setting [4]), 0.792 in the assay on RAW-Dual [1] (setting [5]) and 0.975 in the assay with RAW-Dual [1] (setting [6]).
In the case of `CS(=O)(=O)O.Fc1ccc(C2CCNCC2COc2ccc3c(c2)OCO3)cc1` (configuration not stated), the “NF-kB SEAP reporter activity” value in the assay on RAW-Dual [2] (setting [7]) stood at 1.43.
For the compound `CS(=O)(=O)O.Fc1ccc(C2CCNCC2COc2ccc3c(c2)OCO3)cc1` (configuration not stated) (library stock concentration (final ~1000-fold dilution): 10 mM), the “NF-kB SEAP reporter activity” value with RAW-Dual [3] (agonist: LPS (TLR4) 0.1 ug/mL) stood at 1.08; in the assay on RAW-Dual [3] (setting [4]), 0.542; in the assay with RAW-Dual [3] (setting [5]), 0.486; with RAW-Dual [3] (setting [6]), 0.425.
As for `Fc1ccc(Nc2nc(Nc3ccc(-c4nc5ccccc5[nH]4)cc3)nc(N3CCOCC3)n2)cc1`, the “NF-kB SEAP reporter activity” value in the assay with RAW-Dual [2] (setting [8]) is 0.399; with RAW-Dual [2] (setting [7]), 1.42.
On to `Fc1ccc(Nc2nc(Nc3ccc(-c4nc5ccccc5[nH]4)cc3)nc(N3CCOCC3)n2)cc1` (library stock concentration (final ~1000-fold dilution): 10 mM), for which the “NF-kB SEAP reporter activity” value was determined as 0.621 in the assay on RAW-Dual [3] (agonist: LPS (TLR4) 0.1 ug/mL), 0.452 in the assay with RAW-Dual [3] (setting [4]), 0.212 with RAW-Dual [3] (setting [5]) and 0.25 in the assay on RAW-Dual [3] (setting [6]).
Consider `CCC(CC)(NC(=O)C(C)C)C(=O)NC(CCCNC(=N)N)C(=O)NC1(C(=O)NC(c2ccc(F)cc2)c2ccc(F)cc2)CCCC1` (configuration not stated) (library stock concentration (final ~1000-fold dilution): 10 mM), for which the “NF-kB SEAP reporter activity” value in the assay with RAW-Dual [1] (agonist: LPS (TLR4) 0.1 ug/mL) came out at 0.847; in the assay with RAW-Dual [1] (setting [4]) it was 0.788; in the assay with RAW-Dual [1] (setting [5]) it was 0.957; in the assay on RAW-Dual [1] (setting [6]), 0.971.
Regarding `CCC(CC)(NC(=O)C(C)C)C(=O)NC(CCCNC(=N)N)C(=O)NC1(C(=O)NC(c2ccc(F)cc2)c2ccc(F)cc2)CCCC1` (configuration not stated), the “NF-kB SEAP reporter activity” value in the assay on RAW-Dual [2] (setting [9]) was found to be 1.08; in the assay on RAW-Dual [2] (setting [10]), 0.867.
With `CC/C(C)=C/CC[C@](C)(O)C1CC[C@]2(C)C3C[C@@H](O[C@@H]4O[C@H](CO)[C@@H](O)[C@H](O)[C@H]4O[C@@H]4O[C@@H](C)[C@H](O)[C@@H](O)[C@H]4O)C4C(C)(C)C(O)CC[C@]4(C)C3C[C@H](O)C12` (some centres not stated) (library stock concentration (final ~1000-fold dilution): 10 mM), the “NF-kB SEAP reporter activity” value in the assay on RAW-Dual [1] (agonist: LPS (TLR4) 0.1 ug/mL) came to 1.2; in the assay on RAW-Dual [1] (setting [4]), 0.992; in the assay on RAW-Dual [1] (setting [5]) it was 0.952; in the assay on RAW-Dual [1] (setting [6]), 1.14.
`CC/C(C)=C/CC[C@](C)(O)C1CC[C@]2(C)C3C[C@@H](O[C@@H]4O[C@H](CO)[C@@H](O)[C@H](O)[C@H]4O[C@@H]4O[C@@H](C)[C@H](O)[C@@H](O)[C@H]4O)C4C(C)(C)C(O)CC[C@]4(C)C3C[C@H](O)C12` (some centres not stated): the “NF-kB SEAP reporter activity” value is 0.952 in the assay on RAW-Dual [2] (setting [9]) and 0.934 with RAW-Dual [2] (setting [10]).
Turning to `Cc1ccccc1C(=O)N1CCc2cc(-c3nc(NC(=O)Cc4ccc5c(c4)OCO5)sc3C)ccc21` (library stock concentration (final ~1000-fold dilution): 10 mM), the “NF-kB SEAP reporter activity” value was 1.34 and 1.45 in the assay with RAW-Dual [1] (agonist: LPS (TLR4) 0.1 ug/mL); 0.971 and 0.758 in the assay with RAW-Dual [1] (setting [4]); 0.716 and 0.692 in the assay with RAW-Dual [1] (setting [5]); 0.695 and 0.61 with RAW-Dual [1] (setting [6]).
As to `CCNC(=O)c1cc2c(-c3cc(C(C)(C)O)ccc3Oc3c(C)cc(F)cc3C)cn(C)c(=O)c2[nH]1` (library stock concentration (final ~1000-fold dilution): 10 mM), the “NF-kB SEAP reporter activity” value was found to be 0.903 in the assay with RAW-Dual [3] (agonist: LPS (TLR4) 0.1 ug/mL), 1.34 with RAW-Dual [3] (setting [4]), 0.318 in the assay on RAW-Dual [3] (setting [5]) and 0.842 in the assay with RAW-Dual [3] (setting [6]).
For the compound `CCS(=O)(=O)Nc1ccc(Oc2ccc(F)cc2F)c(-c2cn(C)c(=O)c3[nH]ccc23)c1`, the “NF-kB SEAP reporter activity” value in the assay on RAW-Dual [2] (setting [8]) stood at 1.54; in the assay on RAW-Dual [2] (setting [7]), 2.13.
Consider `CN1C(=O)C(C)(C)Oc2c(-c3cn(C)c(=O)c4[nH]ccc34)cc(S(C)(=O)=O)cc21`, for which the “NF-kB SEAP reporter activity” value is 1.56 with RAW-Dual [2] (setting [8]) and 2.34 in the assay with RAW-Dual [2] (setting [7]).
On to `CN1C(=O)C(C)(C)Oc2c(-c3cn(C)c(=O)c4[nH]ccc34)cc(S(C)(=O)=O)cc21` (library stock concentration (final ~1000-fold dilution): 10 mM), for which the “NF-kB SEAP reporter activity” value in the assay on RAW-Dual [3] (agonist: LPS (TLR4) 0.1 ug/mL) worked out at 2.16; in the assay with RAW-Dual [3] (setting [4]), 1.73; with RAW-Dual [3] (setting [5]), 0.658; in the assay with RAW-Dual [3] (setting [6]), 1.99.
Consider `CCNC(=O)c1cc2c(-c3cc(C(C)(C)O)ccc3Oc3c(C)cc(F)cc3C)cn(C)c(=O)c2[nH]1`, for which the “NF-kB SEAP reporter activity” value was determined as 1.4 with RAW-Dual [2] (setting [8]) and 1.84 in the assay on RAW-Dual [2] (setting [7]).
With `CCS(=O)(=O)Nc1ccc(Oc2ccc(F)cc2F)c(-c2cn(C)c(=O)c3[nH]ccc23)c1` (library stock concentration (final ~1000-fold dilution): 10 mM), the “NF-kB SEAP reporter activity” value in the assay on RAW-Dual [3] (agonist: LPS (TLR4) 0.1 ug/mL) came out at 3.19; with RAW-Dual [3] (setting [4]) it was 2.18; in the assay with RAW-Dual [3] (setting [5]), 0.424; in the assay with RAW-Dual [3] (setting [6]), 1.13.
Take `CC1OC(OC2C(CO)OC(OCC3OC(OC(=O)[C@]45CC[C@@H](C)[C@H](C)[C@H]4C4=CCC6[C@@]7(C)C[C@@H](O)[C@@H](O)[C@@](C)(CO)C7CC[C@@]6(C)[C@]4(C)CC5)C(O)C(O)C3O)C(O)C2O)C(O)C(O)C1O` (some centres not stated): the “NF-kB SEAP reporter activity” value with RAW-Dual [2] (setting [9]) was found to be 0.975; in the assay on RAW-Dual [2] (setting [10]), 1.12.
For the compound `CC1OC(OC2C(CO)OC(OCC3OC(OC(=O)[C@]45CC[C@@H](C)[C@H](C)[C@H]4C4=CCC6[C@@]7(C)C[C@@H](O)[C@@H](O)[C@@](C)(CO)C7CC[C@@]6(C)[C@]4(C)CC5)C(O)C(O)C3O)C(O)C2O)C(O)C(O)C1O` (some centres not stated) (library stock concentration (final ~1000-fold dilution): 10 mM), the “NF-kB SEAP reporter activity” value amounted to 1.08 in the assay on RAW-Dual [1] (agonist: LPS (TLR4) 0.1 ug/mL), 0.915 in the assay on RAW-Dual [1] (setting [4]), 1.06 in the assay on RAW-Dual [1] (setting [5]) and 1.1 in the assay on RAW-Dual [1] (setting [6]).
Consider `Cc1c(CN2CCC(Nc3ncnc4sc(CC(F)(F)F)cc34)CC2)ccc2[nH]c(C#N)cc12`, for which the “NF-kB SEAP reporter activity” value is 0.878 in the assay with RAW-Dual [2] (setting [9]) and 0.915 with RAW-Dual [2] (setting [10]).
For `Cc1c(CN2CCC(Nc3ncnc4sc(CC(F)(F)F)cc34)CC2)ccc2[nH]c(C#N)cc12` (library stock concentration (final ~1000-fold dilution): 10 mM), the “NF-kB SEAP reporter activity” value is 1.32 in the assay with RAW-Dual [1] (agonist: LPS (TLR4) 0.1 ug/mL), 0.176 in the assay with RAW-Dual [1] (setting [4]), 0.631 in the assay on RAW-Dual [1] (setting [5]) and 0.575 with RAW-Dual [1] (setting [6]).
As for `O=C(NC1=CC(=O)[C@H]2O[C@H]2[C@H]1O)c1ccccc1O` (library stock concentration (final ~1000-fold dilution): 10 mM), the “NF-kB SEAP reporter activity” value in the assay on RAW-Dual [1] (agonist: LPS (TLR4) 0.1 ug/mL) worked out at 0.727; in the assay on RAW-Dual [1] (setting [4]) it was 0.951; with RAW-Dual [1] (setting [5]) it was 0.806; in the assay with RAW-Dual [1] (setting [6]), 0.551.
Take `O=C(NC1=CC(=O)[C@H]2O[C@H]2[C@H]1O)c1ccccc1O`: the “NF-kB SEAP reporter activity” value is 1 with RAW-Dual [2] (setting [9]) and 1.08 in the assay with RAW-Dual [2] (setting [10]).
